Data on 65 compounds can be found in PubChem BioAssay (Tox21).

This test concerns the target Beta-2 adrenergic receptor (Homo sapiens) (UniProt P07550). The experiment in a line: Adrenergic beta2 receptor (ADRB2) small molecule agonists, cell-based qHTS assay (AID 1963593).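 Note: CHO cells stably overexpressing human ADRB2.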 Put shortly: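 CHO cells stably over-expressing ADRB2 were plated overnight at 37C, then dosed with compounds plus a stimulation mix containing 100uM IBMX and 25uM Ro-20-1724 for 0.5hr at room temperature. cAMP was measured by HTRF competition, 1hr.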
Background: Quantitative high-throughput screening tests each substance at several concentrations.

Results filed as inconclusive are left out. Entries that show only a call come without a potency. The source made the active and inactive calls. Calls come from the whole dose curve.

Beta-2 adrenergic receptor (Homo sapiens), sequence (P07550 whole entry, looked up): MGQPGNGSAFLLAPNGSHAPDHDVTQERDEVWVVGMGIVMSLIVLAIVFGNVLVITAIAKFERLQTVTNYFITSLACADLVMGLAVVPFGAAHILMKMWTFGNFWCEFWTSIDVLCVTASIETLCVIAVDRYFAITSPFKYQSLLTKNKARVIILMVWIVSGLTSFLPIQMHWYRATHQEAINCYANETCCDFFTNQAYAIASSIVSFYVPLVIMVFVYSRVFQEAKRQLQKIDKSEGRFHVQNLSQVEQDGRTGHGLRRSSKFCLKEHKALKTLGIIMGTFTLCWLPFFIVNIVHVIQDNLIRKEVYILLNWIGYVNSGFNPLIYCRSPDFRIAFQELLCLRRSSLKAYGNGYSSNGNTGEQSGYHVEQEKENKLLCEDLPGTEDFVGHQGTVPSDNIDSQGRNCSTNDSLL

With `Clc1ccc(C(Cl)(Cl)Cl)c(Cl)c1`, the Potency entry is “inactive”.
The entry for `Cc1ccc([N+](=O)[O-])cc1` is “inactive”.
As for `COc1cc(N)c(Cl)cc1C(=O)NC1CN2CCC1CC2` (stereo not given), the Potency result is “inactive”.
As to `CC(O)CCO` (stereo not given), the Potency entry was “inactive”.
The entry for `CC(C)CCCCCCOC(=O)c1ccccc1C(=O)OCCCCCCC(C)C` is “inactive”.
Regarding `C=C(C)C#N`, the Potency result was “inactive”.
The entry for `CCOC(=O)C1OC1(C)c1ccccc1` (stereo not given) is “inactive”.
With `CCCC(C)(COC(N)=O)COC(=O)NC(C)C` (stereo not given) the entry was “inactive”; with `CC(C)(C#N)N=NC(C)(C)C#N`, “inactive”.
The entry for `Brc1ccc(Oc2cc(Br)c(Br)cc2Br)c(Br)c1` is “inactive”; for `c1ccc(NNc2ccccc2)cc1` it is “inactive”.
As for `CCc1cccc(C)c1N(C(=O)CCl)C(C)COC` (stereo not given), the Potency result was “inactive”.
With `Cl/C=C\C[N+]12CN3CN(CN(C3)C1)C2`, the Potency result was “inactive”.
The entry for `CSc1nnc(C(C)(C)C)c(=O)n1N` is “inactive”.
With `CC(=NC#N)N(C)Cc1ccc(Cl)nc1` the entry was “inactive”; with `CCCCCBr`, “inactive”.
The entry for `O=NN1CCCCCCC1` is “inactive”; for `COC(=O)c1ccccc1N` it is “inactive”.
`O=C(O)C(F)(F)C(F)(F)C(F)(F)C(F)(F)C(F)(F)C(F)(F)C(F)(F)C(F)(F)F`: the Potency result is “inactive”.
On to `ClC(Cl)(Cl)c1ccccc1`, for which the Potency entry is “inactive”.
For the compound `Cc1cccc([N+](=O)[O-])c1`, the Potency entry was “inactive”.
For the compound `NC(=O)c1cc([N+](=O)[O-])cc([N+](=O)[O-])c1`, the Potency entry was “inactive”.
The entry for `ClCc1ccccn1` is “inactive”; for `COC(C)(C)CCCC(C)C/C=C/C(C)=C/C(=O)OC(C)C` (stereo not given) it is “inactive”; for `CCCC1CCCCN1` (stereo not given) it is “inactive”.
The entry for `O=P(O)(Oc1ccccc1)Oc1ccccc1` is “inactive”; for `CCN(CC)C1CCCCC1` it is “inactive”.
Regarding `c1ccc(-c2cccc(-c3ccccc3)c2)cc1`, the Potency entry was “inactive”.
With `ClCC1CO1` (stereo not given) the entry was “inactive”.
With `C1CN2CCC1CC2` the entry was “inactive”; with `O=C(O)CC[N+](=O)[O-]`, “inactive”.
As for `CC(O)CN1CCN(CC(=O)[O-])CCN(CC(=O)[O-])CCN(CC(=O)[O-])CC1.[Gd+3]` (stereo not given), the Potency entry is “inactive”.
In the case of `Cc1ncc(CNC(=O)N(CCCl)N=O)c(N)n1`, the Potency result was “inactive”.
The entry for `BrC(Br)Br` is “inactive”.
With `C#CCOC(=O)/C=C(C)/C=C/CC(C)CCCC(C)C` (stereo not given), the Potency entry is “inactive”.
As to `Cc1cc(Cl)ccc1N=CN(C)C`, the Potency result was “inactive”.
The entry for `Cc1cc(Cl)ccc1OC(C)C(=O)O` (stereo not given) is “inactive”.
For the compound `c1ccc2c(c1)Oc1ccccc1O2`, the Potency result is “inactive”.
In the case of `COC[C@H](C)N(C(=O)CCl)c1c(C)csc1C`, the Potency result is “inactive”.
With `C=CCOCC1CO1` (stereo not given), the Potency entry was “inactive”.
The entry for `C=C(C)[C@@H]1CC=C(C=O)CC1` is “inactive”; for `Nc1cnn(-c2ccccc2)c(=O)c1Cl` it is “inactive”.
With `Cc1ccc2ccccc2c1` the entry was “inactive”.
With `CCC1(CC)C(=O)C=CNC1=O` the entry was “inactive”; with `NC1(c2ccccc2)CCCCC1`, “inactive”; with `Cc1ccc(N=C=O)cc1N=C=O`, “inactive”.
For the compound `CC1(C)CC(=O)CC(C)(C)N1[O]`, the Potency result is “inactive”.
The entry for `CCCCCCCCCCCCBr` is “inactive”; for `N#CCC#N` it is “inactive”; for `O=C(O)c1ccccn1` it is “inactive”.
As to `O=C(Cl)OCCOCCOC(=O)Cl`, the Potency entry was “inactive”.
`N#CN=C(N)N`: the Potency result was “inactive”.
The entry for `CCOP(=O)(OCC)OP(=O)(OCC)OCC` is “inactive”; for `COc1ccc2c3c1O[C@H]1[C@H](O)CC[C@H]4[C@@H](C2)N(C)CC[C@@]341` it is “inactive”.
For the compound `Nc1ccc([As](=O)(O)O)cc1`, the Potency entry is “inactive”.
For `N#CC1(N=NC2(C#N)CCCCC2)CCCCC1`, the Potency result was “inactive”.
Take `Nc1ccc(Cl)cc1`: the Potency entry is “inactive”.
With `CCOC(=O)Nc1cccc(OC(=O)Nc2ccccc2)c1` the entry was “inactive”; with `Clc1cnc(Oc2ccc(Oc3ncc(Cl)cc3Cl)cc2)c(Cl)c1`, “inactive”.
The entry for `N#Cc1ccccn1` is “inactive”; for `COc1cc(OC)nc(Sc2cccc(Cl)c2C(=O)O)n1` it is “inactive”; for `Cc1ccccc1[N+](=O)[O-]` it is “inactive”.
For the compound `CC1(C)[C@H](C(=O)O[C@H](C#N)c2cccc(Oc3ccccc3)c2)[C@@H]1/C=C(\Cl)C(F)(F)F`, the Potency result was “inactive”.
As to `COc1nc(NC(C)C)nc(NC(C)C)n1`, the Potency result is “inactive”.
As for `CCN(CCO)CCO`, the Potency entry was “inactive”.
